According to the supplement of paper PMC12645437, “Orthogonal IMiD-Degron Pairs Induce Selective Protein Degradation in Cells” (ACS Chemical Biology, 2025):
The full ranking holds about 8,300 sequences; the median of “log2 fold change of degron read counts, EGFP-low vs EGFP+ sorted cells (limma voom), compound-induced degradation” is about -1.1, and the highest 2% start at about 3.2. The list comes from a sample in which the highest values are over-represented; it also holds similar and randomly drawn sequences.

T1: CRBN, Q96SW2
T1 chain: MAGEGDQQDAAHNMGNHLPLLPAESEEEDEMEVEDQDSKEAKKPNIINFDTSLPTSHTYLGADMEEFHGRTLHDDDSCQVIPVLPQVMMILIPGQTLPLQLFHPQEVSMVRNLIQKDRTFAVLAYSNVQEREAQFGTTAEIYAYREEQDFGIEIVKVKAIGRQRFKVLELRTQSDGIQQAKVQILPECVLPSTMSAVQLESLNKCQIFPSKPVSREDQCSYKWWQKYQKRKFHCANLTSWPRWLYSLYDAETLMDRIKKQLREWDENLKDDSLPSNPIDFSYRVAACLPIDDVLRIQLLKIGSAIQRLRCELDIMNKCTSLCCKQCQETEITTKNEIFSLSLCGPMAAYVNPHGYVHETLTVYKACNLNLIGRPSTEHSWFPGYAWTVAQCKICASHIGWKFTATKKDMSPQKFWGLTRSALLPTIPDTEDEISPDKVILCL

B1: 46F_47E_49N_50Q_52G_53R_54D_55F_67L_, Q9UKT9 (peptide)
chain: FECNQCGRDFTQKGNLLRHIKL
B2: 46L_47I_49P_50I_52G_53F_54C_55C_67L_, Q9UKT9 (peptide)
chain: LICPICGFCCTQKGNLLRHIKL
B3: 46L_47L_49P_50I_52G_53F_54C_55C_67L_, Q9UKT9 (peptide)
chain: LLCPICGFCCTQKGNLLRHIKL
B4: 46L_47N_49P_50I_52G_53F_54C_55C_67L_, Q9UKT9 (peptide)
chain: LNCPICGFCCTQKGNLLRHIKL
B5: 46L_47D_49P_50I_52G_53F_54C_55C_67L_, Q9UKT9 (peptide)
chain: LDCPICGFCCTQKGNLLRHIKL
B6: 46L_47H_49P_50I_52G_53F_54C_55C_67L_, Q9UKT9 (peptide)
chain: LHCPICGFCCTQKGNLLRHIKL
B7: 46L_47F_49P_50I_52G_53F_54C_55C_67L_, Q9UKT9 (peptide)
chain: LFCPICGFCCTQKGNLLRHIKL
B8: 46L_47M_49P_50I_52G_53F_54C_55C_67L_, Q9UKT9 (peptide)
chain: LMCPICGFCCTQKGNLLRHIKL
B9: 46L_47Q_49P_50I_52G_53F_54C_55C_67L_, Q9UKT9 (peptide)
chain: LQCPICGFCCTQKGNLLRHIKL
B10: 46L_47V_49P_50I_52G_53F_54C_55C_67L_, Q9UKT9 (peptide)
chain: LVCPICGFCCTQKGNLLRHIKL
B11: 46L_47C_49P_50I_52G_53F_54C_55C_67L_, Q9UKT9 (peptide)
chain: LCCPICGFCCTQKGNLLRHIKL
B12: 46L_47Y_49P_50I_52G_53F_54C_55C_67L_, Q9UKT9 (peptide)
chain: LYCPICGFCCTQKGNLLRHIKL
B13: 46L_47W_49P_50I_52G_53F_54C_55C_67L_, Q9UKT9 (peptide)
chain: LWCPICGFCCTQKGNLLRHIKL
B14: 46F_47V_49N_50V_52G_53A_54R_55F_67L_, Q9UKT9 (peptide)
chain: FVCNVCGARFTQKGNLLRHIKL
B15: 46F_47D_49E_50I_52G_53H_54A_55F_67L_, Q9UKT9 (peptide)
chain: FDCEICGHAFTQKGNLLRHIKL
B16: 46F_47Q_49E_50I_52G_53H_54A_55F_67L_, Q9UKT9 (peptide)
chain: FQCEICGHAFTQKGNLLRHIKL
B17: 46F_47G_49N_50Q_52G_53R_54A_55F_67L_, Q9UKT9 (peptide)
chain: FGCNQCGRAFTQKGNLLRHIKL
B18: 46F_47S_49E_50I_52G_53R_54S_55F_67L_, Q9UKT9 (peptide)
chain: FSCEICGRSFTQKGNLLRHIKL
B19: 46F_47T_49P_50I_52G_53H_54Q_55F_67L_, Q9UKT9 (peptide)
chain: FTCPICGHQFTQKGNLLRHIKL
B20: 46F_47L_49D_50Q_52G_53A_54S_55F_67L_, Q9UKT9 (peptide)
chain: FLCDQCGASFTQKGNLLRHIKL
B21: 46F_47M_49E_50I_52G_53R_54C_55F_67L_, Q9UKT9 (peptide)
chain: FMCEICGRCFTQKGNLLRHIKL
B22: 46F_47T_49D_50Q_52G_53A_54F_55F_67L_, Q9UKT9 (peptide)
chain: FTCDQCGAFFTQKGNLLRHIKL
B23: 46F_47Y_49N_50I_52G_53A_54E_55F_67L_, Q9UKT9 (peptide)
chain: FYCNICGAEFTQKGNLLRHIKL
B24: 46F_47V_49P_50I_52G_53A_54E_55F_67L_, Q9UKT9 (peptide)
chain: FVCPICGAEFTQKGNLLRHIKL
B25: 46F_47Q_49P_50I_52G_53A_54E_55F_67L_, Q9UKT9 (peptide)
chain: FQCPICGAEFTQKGNLLRHIKL
B26: 46F_47Q_49N_50I_52G_53A_54E_55F_67L_, Q9UKT9 (peptide)
chain: FQCNICGAEFTQKGNLLRHIKL
B27: 46F_47S_49P_50I_52G_53A_54E_55F_67L_, Q9UKT9 (peptide)
chain: FSCPICGAEFTQKGNLLRHIKL
B28: 46F_47N_49N_50I_52G_53A_54E_55F_67L_, Q9UKT9 (peptide)
chain: FNCNICGAEFTQKGNLLRHIKL

Molecular target: T1, CRBN, Q96SW2
Assay: log2 fold change of degron read counts, EGFP-low vs EGFP+ sorted cells (limma voom), compound-induced degradation; higher = more compound-induced degradation of the degron-EGFP fusion; degrons are variants of IKZF1/3 zinc finger 2; compound dose not given here
Conditions: Jurkat, 18 h
[1] = compound: compound 19 (5-tert-butyl-thalidomide)
[2] = compound: compound 22 (5-morpholino-thalidomide)
[3] = compound: compound 33 (diphenyl IMiD analogue)
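Also: pooled lentiviral library of zinc finger degron-EGFP fusions in mCherry-positive Jurkat cells, FACS-sorted after compound exposure, with degron abundance counted by next-generation sequencing.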

Row | Sequence | log2 fold change of degron read counts [1] | log2 fold change of degron read counts [2] | log2 fold change of degron read counts [3] | log2 fold change of degron read counts (compound: thalidomide)
1 | B1 | -3.19 | -3.55 | -3.13 | -3.35
2 | B2 | 0.314 | 1.98 | 1.85 | 2.51
3 | B3 | 0.766 | 0.49 | 1.44 | 1.92
4 | B4 | 1.6 | 0.635 | 0.926 | 1.15
5 | B5 | 0.0932 | -0.387 | 0.637 | 1.33
6 | B6 | 2.7 | 2.71 | 2.46 | 1.82
7 | B7 | 3.44 | 3.46 | 2.76 | 2.26
8 | B8 | 0.471 | 1.34 | 2.61 | 2.08
9 | B9 | 1.14 | 2.25 | 2.13 | 3.61
10 | B10 | 1.02 | 2.52 | 2.24 | 2.97
11 | B11 | 1.74 | 2.1 | 2.79 | 2.63
12 | B12 | 3.56 | 3.56 | 2.91 | 1.99
13 | B13 | 3.2 | 3.49 | 2.92 | 2.17
14 | B14 | -0.689 | 0.0526 | -0.518 | 0.565
15 | B15 | -2.17 | -2.36 | -2.99 | -2.62
16 | B16 | -3.35 | -3.01 | -2.87 | -1.5
17 | B17 | -2.18 | -2.21 | -2.02 | -1.91
18 | B18 | -1.46 | -2.51 | -1.36 | -1.71
19 | B19 | 0.276 | 0.993 | 2.35 | 2.28
20 | B20 | -2 | -2.92 | -1.43 | -3.07
21 | B21 | -2.91 | -2.9 | -1.29 | -1.79
22 | B22 | -2.38 | -2.78 | -2.11 | -2.23
23 | B23 | 1.9 | 1.64 | 0.908 | -1.03
24 | B24 | 0.162 | 2.31 | 1.62 | 2.6
25 | B25 | 1.17 | 1.71 | 2.51 | 3.61
26 | B26 | -1.13 | 0.376 | 1.25 | 3.24
27 | B27 | 1.92 | 1.11 | 1.41 | 1.11
28 | B28 | -0.383 | -1.22 | -0.688 | -0.836
